± gives the standard deviation. Whole data set: some 8,200 sequences, median “pre-steady-state target cleavage rate” near 0.024, cut for the highest 2% near 1.3. For the sample, the highest values were picked, then their nearest neighbours and some sequences at random.
System: MIWI (PIWIL1) piRISC loaded with L1MC piRNA (30 nt)
Experiment: pre-steady-state target cleavage rate (min^-1); MIWI and MILI are mouse PIWI proteins and EfPiwi is from a freshwater sponge; tags in brackets are library labels; higher = faster piRNA-guided slicing of the target
Conditions: guide: L1MC piRNA 5'p-UAACUAAAUACUAUGCAAGCUGUAGGUCCU
Description: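 Cleave-'n-Seq: a library of target RNAs (target site embedded in constant flanks, ACAGCATTCCGCGTTAGTGATATCCG... 5' flank; DNA-blocked outside the site) at 0.1 nM was incubated with 1 nM active mouse MILI or MIWI piRISC (synthetic 5'-monophosphorylated piRNA guide) with or without 500 nM mouse GTSF1 at 33 °C for 1 min to 16 h. Uncleaved targets were sequenced and normalised to non-target controls, and the pooled three trials were fitted to a burst-and-steady-state model to give the pre-steady-state cleavage rate (min^-1; k3 is constrained to at most 1e-4). Sequence is the target site only; target names encode pairing extent (gX:gY) and contiguous / 1-mismatch / 2-mismatch / bulge geometry. Fits with R² ≤ 0 are excluded.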

[1] = auxiliary factor: 500 nM mouse GTSF1
[2] = auxiliary factor: none (no GTSF1)

Sequence	pre-steady-state target cleavage rate [1]	pre-steady-state target cleavage rate [2]
UCCACGUACAGCUUGCUUAGUAUUUAGUUA	1.31 ± 0.058	0.0408 ± 0.0091
UCCUGCGACAGCUUGCAUAGUAUUUAGUUA	1.19 ± 0.06	0.0863 ± 0.017
UGGACCAUGAGCUUGCAUAGUAUUUAGUAA	0.675 ± 0.045	0.0285 ± 0.0075
UCCACCUUCAGCUUGCAUAGUAUUUAGUAA	0.628 ± 0.038	0.0237 ± 0.0045
UCCUGCAACAGCUUGCAUAGUAUUUAGAAA	0.429 ± 0.059	0.00469 ± 0.0034
AGGACGUACAGCUUGCAUAGUAUUUAGAAA	0.432 ± 0.06	0.0172 ± 0.0052
AGGACCAACAGCUUGCUUAGUAUUUAGUUA	1.31 ± 0.066	0.0459 ± 0.0084
UCGAGCAACAGCUUGCAUAGUAUUUAGUUA	1.29 ± 0.044	0.076 ± 0.013
UCGACCUACAGCUUGGUUAGUAUUUAGUAA	0.72 ± 0.061	0.00525 ± 0.002
UCCACCUACAACUUGCAUAGUAUUUAGUUA	0.869 ± 0.025	0.0505 ± 0.0067
UGGACCUACAGCUUGCAUAGUUAAUAGUAA	0.0448 ± 0.01	–
UCCUGGAACAGCUUGGAUAGUAUUUUGUUA	0.745 ± 0.075	0.0289 ± 0.0047
UGGACCUACAGCUUGGAUAGUAUUUAGUUA	1.65 ± 0.068	0.0735 ± 0.013
AGGACCAACUGCUUGCAUAGUAUUUAGUUA	1.22 ± 0.056	0.0799 ± 0.014
UCCACCUACAGCUUGCAUAAUAUUUAGUUA	0.552 ± 0.049	0.0203 ± 0.0032
UCCACGUACAGCUUGCAAAGUAUUUAGUUA	1.19 ± 0.054	0.0439 ± 0.009
UCGACCUACAGCAUGCAUAGUAUUUAGUUA	1.48 ± 0.049	0.0548 ± 0.013
AGGACCUACAGCAUUGCAUAGUAUUUAGUUA	1.28 ± 0.12	0.0689 ± 0.014
UCCUGGAUGUGCUUGCAAAGUUUUUAGUUA	0.00751 ± 0.0037	0.00575 ± 0.002
UCCUGGUACAGCUUGCAAAGUAUUUAGUUA	0.711 ± 0.046	0.0405 ± 0.0074
UCCUGGAACAGCUGCAUAGUAUUUAGUUA	0.767 ± 0.044	0.00757 ± 0.0034
UGGACGUACAGCUUGCAUUGUAUUUAGUUA	0.79 ± 0.05	0.0432 ± 0.01
UCCUGCUUCAGCUAGCAUAGUAUUUAGUUA	1.32 ± 0.056	0.0109 ± 0.0042
UGGACCAACAGCUAGCAUAGUAUUUAGUUA	1.36 ± 0.059	0.0347 ± 0.0073
UGGACCUACAGCUUGCAUAUUAUUUAGUUA	1.71 ± 0.12	0.0442 ± 0.0088
UCCUGGUACUGCUUGGAUAGUAUUUAGUUA	0.391 ± 0.078	0.0193 ± 0.0036

Sequence	pre-steady-state target cleavage rate [1]	pre-steady-state target cleavage rate [2]
UCCACGUACAGCUUGGAUAGUAUUUAGUUA	1.14 ± 0.065	0.0509 ± 0.0081
UCCUCCUACAGCUUGCUUAGUAUAUAGUUA	0.617 ± 0.034	0.0104 ± 0.0032
AGGACCUACUGCUUCCAUAGUAUUUAGUUA	0.069 ± 0.011	0.00657 ± 0.0012
UCCUGCUACAGCUAGGAUAGUAUUUAGUUA	1.15 ± 0.12	0.006 ± 0.0018
UCCACCUACAGCGUUGCAUAGUAUUUAGUUA	1.03 ± 0.13	0.0279 ± 0.005
UCCACCUACAGCUUGCAUAGUAUUUAGUUA [g2:g27:cont:t1A]	0.987 ± 0.051	0.0744 ± 0.015
UCCUGGUUCAGCUAGCAUAGUAUUUAGUUA	0.872 ± 0.045	0.0169 ± 0.004
UCCAGCUACAGCUUGCAUAGUAAUUAGUUA	0.475 ± 0.038	0.0163 ± 0.0027
UCCUCCUACAGCUUGCUUAGUAUUUAGUUA	1.28 ± 0.06	0.0241 ± 0.0053
UGGACCUCAGCUUGCAUAGUAUUUAGUUA	1.43 ± 0.094	0.055 ± 0.011
UCCUCCUACAGCUUGCAUAGUAAUUAGUAA	0.347 ± 0.039	0.0074 ± 0.0022
AGGCCUACAGCUUGCAUAGUAUUUAGUUA	1.41 ± 0.075	0.107 ± 0.019
UCCUGGAACAGGUUGCAUAGUAUUUACUUA	0.164 ± 0.023	0.0109 ± 0.0022
UGGACCAACAGCUUGCAUAGUAUUUAGAUA	0.428 ± 0.022	0.0582 ± 0.014
UGGACUACAGCUUGCAUAGUAUUUAGUUA	1.34 ± 0.053	0.0823 ± 0.013
UCGACCAACAGCUUGCAAAGUAUUUAGUUA	1.29 ± 0.043	0.0448 ± 0.01
UCGACCUACAGCUUGCAGAGUAUUUAGUUA	1.05 ± 0.066	0.0315 ± 0.0073
AGGACGUACAGCUUGCAUAGUAUUUAGUUA	1.19 ± 0.048	0.0866 ± 0.014
AGGACCUACAGCUAGCAUAGUAUUUAGUAA	0.836 ± 0.073	0.0193 ± 0.0066
UCCUGCUUGUGCUUGCAUAGUAUUUAGUAA	0.133 ± 0.019	0.0144 ± 0.0036
UCCUGGAUCAGCAUGCAUAGUAUUUUGUUA	0.517 ± 0.03	0.00866 ± 0.003
UCCUGCUACAGCUAGCAUAGUAUUUUCAAA	0.0744 ± 0.023	–
UCGACCUACAGCUUGGAUAGUAUUUACAAA	0.179 ± 0.036	–
UGGAGCUACACCUUGCAUAGUAUUUAGUUA	1.12 ± 0.051	0.0597 ± 0.0097
AGGUGGUACAGCUUGCAUAGUAUUUAGAAA	0.19 ± 0.044	0.00559 ± 0.0016
AGGACCUACACCUUGCAUAGUAUUUAGUUA	1.17 ± 0.037	0.0855 ± 0.015

Sequence	pre-steady-state target cleavage rate [1]	pre-steady-state target cleavage rate [2]
UCCUGCUACAGCUUGCAUAGUAUAUACUUA	0.111 ± 0.017	0.00755 ± 0.0036
AGGACCUACUGCUUGGAUAGUAUUUAGUUA	1.34 ± 0.052	0.061 ± 0.0085
UGGACCAUGAGCUUGCAUAGUAUUUACAAA	0.159 ± 0.021	0.00423 ± 0.0026
UCCUCCUACAGCUUGCAUAGUAUAUUGUUA	0.368 ± 0.033	0.0145 ± 0.0039
AGGACGUACAGCUUGGAUAGUAUUUAGUUA	1.36 ± 0.067	0.0579 ± 0.0083
UCCUGGAUGUCCUUGCAUAGUAUAAUGUUA	0.0139 ± 0.0063	–
UCCACCCACAGCUUGCAUAGUAUUUAGUUA	0.787 ± 0.052	0.0508 ± 0.0088
ACCUCCUACAGCUUGCAUAGUAUUUAGAAA	0.54 ± 0.061	0.00602 ± 0.0029
UCCUGGAUCAGCUUGCAUAGUCUUUAGUUA	0.841 ± 0.035	0.0552 ± 0.012
UCCUGGAUGUCGAACGUUUGUAUAUAGUUA	< 0.0001	–
UCCUGGAUGUGCUUGCAUAGUGAUUUAGUUA	0.00393 ± 0.0038	–
AGGACCUUCAGCUUGCAAAGUAUUUAGUUA	1.3 ± 0.051	0.0464 ± 0.0089
ACCUCCUACAGCUUGCAUAGUAUUUAGUUA	1.35 ± 0.052	0.0784 ± 0.012
UGGACCUACAGCUUGCAUAGUAUUUAGUGA	1.12 ± 0.064	0.0575 ± 0.011
UGGUCCAACAGCUUGCAUAGUAUUUAGUUA	0.852 ± 0.034	0.0715 ± 0.01
UCCAACCUACAGCUUGCAUAGUAUUUAGUUA	1.05 ± 0.037	0.055 ± 0.0073
UCCUCCUACACCUAGCAUAGUAUUUAGUUA	0.657 ± 0.057	0.0111 ± 0.0022
UCCUGCUACUGCUUGGAUAGUAUUUAGUUA	0.969 ± 0.077	0.0353 ± 0.0055
UCCUGGUACAGCUUGCAUAGUUUAUAGUUA	0.0594 ± 0.017	0.0135 ± 0.004
UCGACCUACAGCUUGCAUUAGUAUUUAGUUA	0.264 ± 0.082	–
UGGACCUACAGCAUGGAUAGUAUUUAGUUA	1.47 ± 0.1	0.0301 ± 0.0054
UCCACCUACAGCUUGCAUAGUAUUUAGUUUA	0.907 ± 0.047	0.0632 ± 0.014
UGGACGUACAGCUUGCAUAGUAAUUAGUUA	0.725 ± 0.048	0.0371 ± 0.0089
AGGACCUACAGCUUACAUAGUAUUUAGUUA	1.28 ± 0.064	0.0655 ± 0.011
UCCUGGAUGAGCUUGCAUAGUUUUUUGUUA	0.0806 ± 0.014	0.0177 ± 0.0048
